# Experimental data from PubChem BioAssay (NCI).
# Compounds without any hit were thinned out: in the full panel of roughly 83,000, 20% have a hit.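 How to read the values: 0–100, growth inhibition (40 = 60% inhibited); 0, no net growth; -100 to 0, cell death (-40 = 40% of starting cells died; -100 = all dead).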 The source made the active and inactive calls. Rule for the calls: active = growth percent below 10; inactive = the rest.
# System: HS 578T breast
# Assay: NCI-60 one-dose screen, 48 h (100 = growth as untreated, 0 = no growth, -100 = all killed)
# Details: 10 µM
row,Compound,growth
1,CC(=O)OC(OC(C)=O)C1CCCO1 (stereo unspecified),105% (inactive)
2,O=C(O)c1ccnc(Br)c1,107% (inactive)
3,c1ccc2c(N3CCCCC3)ncnc2c1,116% (inactive)
4,COc1ccccc1N=Nc1c(O)ccc2cc(S(=O)(=O)O)ccc12,100% (inactive)
5,N#Cc1c(N)sc(=S)c2c1CCCC2,104% (inactive)
6,O=C(CCl)N1CCN(C/C=C/c2ccccc2)CC1,100% (inactive)
7,C#CCSc1nnnn1-c1ccc(Br)c(C)c1,78.2% (inactive)
8,C=CC[N+](C)(C)C,95.5% (inactive)
9,Nc1ccc(N)c([N+](=O)[O-])c1,105% (inactive)
10,O=C(Nc1cc(-c2ccccc2)[nH]n1)c1ccc(Cl)cc1,80.6% (inactive)
11,CC(C)C(C#N)(C(C)C)C(C)C,106% (inactive)
12,CCOC(=O)C(CCC(C)C)C(=O)OCC,115% (inactive)
13,C=CCNC(=O)c1ccc(OC)cc1,221% (inactive)
14,S=c1[nH]ccn1-c1ccccc1Cl,142% (inactive)
15,NC(=S)N/N=C/c1ccc(N)cc1,106% (inactive)
16,CCCCC(O)c1ccccc1 (stereo unspecified),116% (inactive)
17,CCOc1ccc(Br)cc1/C=N\N=C\c1cc(Br)ccc1OCC,143% (inactive)
18,O=C1Cc2ccccc2C(=O)O1,107% (inactive)
19,CC(C)CCOC(=O)c1ccccc1,105% (inactive)

row,Compound,growth
1,COC(=O)c1ccc(C(C)C)cc1,119% (inactive)
2,COc1cccc(/C=N/NC(=S)NC2CC3CCC2C3)c1O (stereo unspecified),25.8% (inactive)
3,CCOC(=O)C1OC1c1ccccc1 (stereo unspecified),115% (inactive)
4,C/C(=C\c1cc(Cl)ccc1OCC(=O)O)[N+](=O)[O-],93.5% (inactive)
5,CCN=c1cc2sc3cc(NCC)c(C)cc3nc-2cc1C,50.8% (inactive)
6,Clc1ccc(-c2nnc(-c3cccc4ccccc34)o2)cc1,103% (inactive)
7,COc1cc(OC)c2ccc(=O)oc2c1,97.1% (inactive)
8,COc1ccc(Oc2c(I)cc(CC(NC(C)=O)C(=O)O)cc2I)cc1 (stereo unspecified),95.7% (inactive)
9,Cc1cc2ccccc2c(O)c1C#N,108% (inactive)
10,CN(C)/N=C/c1ccccc1O,99.7% (inactive)
11,Cc1cc(C(C)(C)C)cc(C)c1Br,99.6% (inactive)
12,COc1cc(C2c3cc4c(cc3C3OC(=O)C2C3CO)OCO4)cc(OC)c1OC (stereo unspecified),33.8% (inactive)
13,CCCC1(c2ccccc2)NC(=O)NC1=O (stereo unspecified),113% (inactive)
14,CN(C)c1ccc(S(=O)(=O)O)cc1,114% (inactive)
15,Clc1ccc(-c2n[nH]c3c2Cc2ccccc2-3)cc1Cl,110% (inactive)
16,S=C1CCCCCN1,105% (inactive)
17,CCCOC(=O)C(O)c1ccccc1 (stereo unspecified),104% (inactive)
18,O=S(=O)(O)c1ccc(O)c2ccccc12,102% (inactive)
19,N/N=C(/Cc1ccccc1)NNC(N)=S,106% (inactive)

# System: NCI/ADR-RES ovarian
# Assay: as above
# Details: 10 µM
row,Compound,growth
1,CC(=O)OC(OC(C)=O)C1CCCO1 (stereo unspecified),94.5% (inactive)
2,O=C(O)c1ccnc(Br)c1,111% (inactive)
3,c1ccc2c(N3CCCCC3)ncnc2c1,91% (inactive)
4,COc1ccccc1N=Nc1c(O)ccc2cc(S(=O)(=O)O)ccc12,99.8% (inactive)
5,N#Cc1c(N)sc(=S)c2c1CCCC2,104% (inactive)
6,O=C(CCl)N1CCN(C/C=C/c2ccccc2)CC1,105% (inactive)
7,C#CCSc1nnnn1-c1ccc(Br)c(C)c1,84.6% (inactive)
8,C=CC[N+](C)(C)C,105% (inactive)
9,Nc1ccc(N)c([N+](=O)[O-])c1,107% (inactive)
10,O=C(Nc1cc(-c2ccccc2)[nH]n1)c1ccc(Cl)cc1,85% (inactive)
11,CC(C)C(C#N)(C(C)C)C(C)C,104% (inactive)
12,CCOC(=O)C(CCC(C)C)C(=O)OCC,108% (inactive)
13,C=CCNC(=O)c1ccc(OC)cc1,101% (inactive)
14,S=c1[nH]ccn1-c1ccccc1Cl,115% (inactive)
15,NC(=S)N/N=C/c1ccc(N)cc1,102% (inactive)
16,CCCCC(O)c1ccccc1 (stereo unspecified),99.3% (inactive)
17,CCOc1ccc(Br)cc1/C=N\N=C\c1cc(Br)ccc1OCC,120% (inactive)
18,O=C1Cc2ccccc2C(=O)O1,114% (inactive)
19,CC(C)CCOC(=O)c1ccccc1,107% (inactive)

row,Compound,growth
1,COC(=O)c1ccc(C(C)C)cc1,103% (inactive)
2,COc1cccc(/C=N/NC(=S)NC2CC3CCC2C3)c1O (stereo unspecified),15.4% (inactive)
3,CCOC(=O)C1OC1c1ccccc1 (stereo unspecified),106% (inactive)
4,C/C(=C\c1cc(Cl)ccc1OCC(=O)O)[N+](=O)[O-],102% (inactive)
5,CCN=c1cc2sc3cc(NCC)c(C)cc3nc-2cc1C,19.9% (inactive)
6,Clc1ccc(-c2nnc(-c3cccc4ccccc34)o2)cc1,95.6% (inactive)
7,COc1cc(OC)c2ccc(=O)oc2c1,105% (inactive)
8,COc1ccc(Oc2c(I)cc(CC(NC(C)=O)C(=O)O)cc2I)cc1 (stereo unspecified),62.4% (inactive)
9,Cc1cc2ccccc2c(O)c1C#N,96% (inactive)
10,CN(C)/N=C/c1ccccc1O,115% (inactive)
11,Cc1cc(C(C)(C)C)cc(C)c1Br,111% (inactive)
12,COc1cc(C2c3cc4c(cc3C3OC(=O)C2C3CO)OCO4)cc(OC)c1OC (stereo unspecified),-2.7% (active)
13,CCCC1(c2ccccc2)NC(=O)NC1=O (stereo unspecified),109% (inactive)
14,CN(C)c1ccc(S(=O)(=O)O)cc1,104% (inactive)
15,Clc1ccc(-c2n[nH]c3c2Cc2ccccc2-3)cc1Cl,95.1% (inactive)
16,S=C1CCCCCN1,104% (inactive)
17,CCCOC(=O)C(O)c1ccccc1 (stereo unspecified),109% (inactive)
18,O=S(=O)(O)c1ccc(O)c2ccccc12,98% (inactive)
19,N/N=C(/Cc1ccccc1)NNC(N)=S,107% (inactive)
